In the supplement of paper PMC12024529:

The compounds below were run on HEK293 WT BDD-FVIII-Gluc (assay: secreted FVIII-Gluc luciferase Z-score vs DMSO control; higher = more FVIII-Gluc secretion). Conditions: 5 µM.
Method: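 Natural plant-compound library (480 compounds, ST catalogue IDs) screened on HEK293 cells stably expressing WT BDD-FVIII-Gaussia luciferase fusion at 5 µM. Secreted Gluc activity in the medium is given as a Z-score relative to DMSO controls.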

Row | SMILES | secreted FVIII-Gluc luciferase Z-score
1 | CCOC(=O)CCC(=O)OC1C(OC2C(C)C(OC3CC(C)(OC)C(O)C(C)O3)C(C)C(=O)OC(CC)C(C)(O)C(O)C(C)C(=O)C(C)CC2(C)O)OC(C)CC1N(C)C (stereo not drawn) | 0.0842
2 | Cn1ccc(O)c(C#N)c1=O | 0.00283
3 | O=c1cc(CO)occ1O | 0.0386
4 | O=C(O)c1cc(O)c2c(c1)[C@@H]([C@H]1c3cc(C(=O)O)cc(O)c3C(=O)c3c(O[C@@H]4O[C@H](CO)[C@@H](O)[C@H](O)[C@H]4O)cccc31)c1cccc(O[C@@H]3O[C@H](CO)[C@@H](O)[C@H](O)[C@H]3O)c1C2=O | 0.274
5 | CC(=O)Oc1ccc(/C=C/C(=O)CC2OC(Oc3cc(OC(C)=O)c4c(c3)O[C@@H](c3ccc(OC(C)=O)cc3)CC4=O)C(OC(C)=O)C(OC(C)=O)C2OC(C)=O)cc1 (stereo partly drawn) | 0.201
6 | CC(C)=CCC[C@H](C)CCO | 0.0595
7 | Cc1cc(=O)oc2cc(O[C@@H]3O[C@H](C(=O)O)[C@@H](O)[C@H](O)[C@H]3O)ccc12 | 0.123
8 | C=CCc1ccc(O)c(OC)c1 | -0.898
9 | COc1cc2c(cc1OC)C(=O)Cc1ccc3c(c1CN(C)CC2)OCO3 | 0.000104
10 | O=C(/C=C/c1ccc(O)c(O)c1)OC(Cc1ccc(O)c(O)c1)C(=O)O (stereo not drawn) | 0.861
11 | COc1cc2nc(N3CCN(C(=O)c4ccco4)CC3)nc(N)c2cc1OC | 0.161
12 | C[C@H](CCC(=O)O)[C@H]1CC[C@H]2[C@@H]3CC[C@@H]4C[C@H](O)CC[C@]4(C)[C@H]3CC[C@]12C | 1.27
13 | CC/C=C\C[C@H]1C(=O)CC[C@@H]1CC(=O)O | 0.253
14 | COc1ccc2oc(-c3cccc(OC)c3OC)cc(=O)c2c1 | 0.436
15 | O=c1cc(-c2ccc(O)c(O)c2)oc2cccc(O)c12 | -0.512
16 | C[C@H]1O[C@@H](O[C@H]2[C@@H](O)C[C@H](O[C@H]3[C@@H](O)C[C@H](O[C@H]4CC[C@@]5(C)[C@H](CC[C@@H]6[C@@H]5CC[C@]5(C)[C@@H](C7=CC(=O)OC7)CC[C@]65O)C4)O[C@@H]3C)O[C@@H]2C)C[C@H](O)[C@@H]1O | -4.57
17 | CCC(C)(C)C(=O)O[C@H]1C[C@@H](C)C=C2C=C[C@H](C)[C@H](CC[C@@H]3C[C@@H](O)CC(=O)O3)[C@H]21 | -0.297
18 | Cc1cc(O)c2c(c1)C(=O)c1cccc(O)c1C2=O | 0.974
19 | OC[C@H]1O[C@@H](OC[C@H]2O[C@@H](O)[C@H](O)[C@@H](O)[C@@H]2O)[C@H](O)[C@@H](O)[C@@H]1O | 0.42

Row | SMILES | secreted FVIII-Gluc luciferase Z-score
20 | C/C1=C\CC(OC(=O)c2ccc(O)cc2)/C(C)=C/C(O)C(C)(C)CCC1 (stereo not drawn) | -0.0859
21 | C/C=C(\C)C(=O)OC1CC2(C)OC2C(OC(C)=O)C2(C)CCC(O)(C(C)C)C12 (stereo not drawn) | -0.754
22 | O=C(O)/C=C/c1ccc(O)c(O)c1 | -0.126
23 | CC(=O)OC1CCC2(C)C3CCC4(C)C(CC5CCCCC54C(C)=O)C3CC(=O)C2(O)C1 (stereo not drawn) | 0.153
24 | N[C@@H](Cc1c[nH]cn1)C(=O)O | 0.64
25 | CC1(C)C=Cc2c(c3ccccc3[nH]c2=O)O1 | 0.817
26 | C=CC(C)(O)CCCC(C)CCCC(C)CCCC(C)C (stereo not drawn) | 0.179
27 | C=C1CCC(O)C/C1=C\C=C1/CCCC2(C)C1CCC2C(C)CCCC(C)C (stereo not drawn) | -1.24
28 | O=c1[nH]c(=O)c2ncn([C@@H]3O[C@H](CO)[C@@H](O)[C@H]3O)c2[nH]1 | 0.541
29 | C=C(CO)C1Cc2c(ccc3c2OC2COc4cc(OC)c(OC)cc4C2C3=O)O1 (stereo not drawn) | -1.91
30 | COc1ccc2c(C)cc(=O)oc2c1 | 0.626
31 | CC(C)=CCc1c(O)cc(O)c2c1O[C@H](c1ccccc1)CC2=O | -0.692
32 | Nc1ncnc2c1ncn2[C@H]1C[C@H](O)[C@@H](COP(=O)(O)O)O1 | 0.376
33 | COc1ccc(-c2cc(=O)c3ccc(O)cc3o2)cc1 | 1.22
34 | O=c1oc2c(O)c(O)cc3c(=O)oc4c(O)c(O)cc1c4c23 | 0.53
35 | N[C@@H](Cc1ccc(O)cc1)C(=O)O | 0.446
36 | COc1cc2c3cc1Oc1c(OC)c(OC)cc4c1[C@@H](Cc1ccc(O)c(c1)Oc1ccc(cc1)C[C@@H]3N(C)CC2)N(C)CC4 | 0.165
37 | COc1cccc(-c2cc(=O)c3cc(O)ccc3o2)c1 | 0.695
38 | CC1(C)S[C@@H]2[C@H](NC(=O)C(N)c3ccccc3)C(=O)N2[C@H]1C(=O)O (stereo partly drawn) | -0.57
